Experimental data published in PubChem BioAssay.
Activity calls are given as the source filed them.

What was measured:
[1] = binders of probe aFSTL3 on microarray, primary screen, stem cell growth factor project, biochemical, small-molecule microarray, fluorescence 635/667 (AID 1064); conditions: higher = more signal;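 also: measures binding of the biotinylated anti-FSTL3 antibody to printed compounds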
[2] = binders from COS7 lysate, DM2A8 probe, primary screen, torsin A project, cell lysate, small-molecule microarray, fluorescence 635/667 (AID 1065); conditions: higher = more signal, COS7 lysate expressing mutant human TOR1A
[3] = binders of probe aFGF2 on microarray, primary screen, stem cell growth factor project, biochemical, small-molecule microarray, fluorescence 635/667 (AID 1067); conditions: higher = more signal;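 also: measures binding of biotinylated aFGF2 protein to printed compounds on slides; z-score merges feature fluorescence and signal-to-noise across triplicate slides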
[4] = binders of probe aFGF10 on microarray, primary screen, stem cell growth factor project, biochemical, small-molecule microarray, fluorescence 635/667 (AID 1071); conditions: higher = more signal;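 also: score merges 667 nm spot intensity and signal to noise from triplicate slides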
[5] = target: Neurogenic locus notch homolog protein 2 (Homo sapiens) (UniProt Q04721); experiment: Notch2 binders on small-molecule microarrays, primary screen, biochemical, small-molecule microarray, 635 nm fluorescence, stem cell growth factors (AID 1073); conditions: Notch2 binding, higher = more signal
[6] = target: Pro-neuregulin-1, membrane-bound isoform (Homo sapiens) (UniProt Q02297); experiment: NRG1 binders on small-molecule microarrays, primary screen, psychiatric disease protein project, biochemical, small-molecule microarray, fluorescence 635/667 (AID 1075); conditions: NRG1 binding, 635 nm fluorescence, higher = more signal;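 also: score combines 667 nm spot fluorescence with signal to noise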
[7] = system: Neuregulin-1 EGF-like domain; experiment: binders of neuregulin-1 EGF-like domain, primary screen, biochemical, small-molecule microarray, 635 nm fluorescence (AID 1081); conditions: small-molecule microarray binding, higher = more signal;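 also: binding of the protein to compounds printed on small-molecule microarray slides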
[8] = FRG1 promoter luciferase signal modulators, primary screen, FRG1 inhibition for FSHD, cell-based, C2C12 myotubes, firefly/Renilla luciferase, luminescence (AID 1084); conditions: higher = more signal, called active from +8 up or from −8 down
[9] = binders of probe aFST on microarray, primary screen, stem cell growth factor project, biochemical, small-molecule microarray, fluorescence 635/667 (AID 1086); conditions: higher = more signal;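 also: score merges 667 nm fluorescence with signal-to-noise of each printed compound spot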
[10] = binders of probe aHhip on microarray, primary screen, stem cell growth factor project, biochemical, small-molecule microarray, fluorescence 635/667 (AID 1087); conditions: higher = more signal;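 also: score merges spot fluorescence at 667nm with spot signal to noise ratio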

Sequence of Pro-neuregulin-1, membrane-bound isoform (Homo sapiens) (Q02297 whole entry, looked up, the tested form may be a part, canonical isoform): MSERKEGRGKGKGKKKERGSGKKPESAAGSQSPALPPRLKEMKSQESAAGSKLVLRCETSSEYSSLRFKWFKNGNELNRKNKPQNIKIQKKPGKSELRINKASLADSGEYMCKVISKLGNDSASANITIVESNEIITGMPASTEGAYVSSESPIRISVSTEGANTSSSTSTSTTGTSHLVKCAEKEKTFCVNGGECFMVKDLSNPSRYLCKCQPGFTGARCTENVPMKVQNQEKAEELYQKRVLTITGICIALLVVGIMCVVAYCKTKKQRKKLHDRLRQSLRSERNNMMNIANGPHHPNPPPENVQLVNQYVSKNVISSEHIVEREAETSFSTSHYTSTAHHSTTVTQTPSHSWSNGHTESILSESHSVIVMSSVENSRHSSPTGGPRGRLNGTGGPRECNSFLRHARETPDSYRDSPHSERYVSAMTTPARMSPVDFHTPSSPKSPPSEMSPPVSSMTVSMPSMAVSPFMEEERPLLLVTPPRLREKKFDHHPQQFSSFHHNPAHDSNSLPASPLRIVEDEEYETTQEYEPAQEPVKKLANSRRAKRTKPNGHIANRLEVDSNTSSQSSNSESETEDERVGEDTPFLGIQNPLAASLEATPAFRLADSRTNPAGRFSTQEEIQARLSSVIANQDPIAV
Sequence of Neurogenic locus notch homolog protein 2 (Homo sapiens) (Q04721 whole entry, looked up, canonical isoform): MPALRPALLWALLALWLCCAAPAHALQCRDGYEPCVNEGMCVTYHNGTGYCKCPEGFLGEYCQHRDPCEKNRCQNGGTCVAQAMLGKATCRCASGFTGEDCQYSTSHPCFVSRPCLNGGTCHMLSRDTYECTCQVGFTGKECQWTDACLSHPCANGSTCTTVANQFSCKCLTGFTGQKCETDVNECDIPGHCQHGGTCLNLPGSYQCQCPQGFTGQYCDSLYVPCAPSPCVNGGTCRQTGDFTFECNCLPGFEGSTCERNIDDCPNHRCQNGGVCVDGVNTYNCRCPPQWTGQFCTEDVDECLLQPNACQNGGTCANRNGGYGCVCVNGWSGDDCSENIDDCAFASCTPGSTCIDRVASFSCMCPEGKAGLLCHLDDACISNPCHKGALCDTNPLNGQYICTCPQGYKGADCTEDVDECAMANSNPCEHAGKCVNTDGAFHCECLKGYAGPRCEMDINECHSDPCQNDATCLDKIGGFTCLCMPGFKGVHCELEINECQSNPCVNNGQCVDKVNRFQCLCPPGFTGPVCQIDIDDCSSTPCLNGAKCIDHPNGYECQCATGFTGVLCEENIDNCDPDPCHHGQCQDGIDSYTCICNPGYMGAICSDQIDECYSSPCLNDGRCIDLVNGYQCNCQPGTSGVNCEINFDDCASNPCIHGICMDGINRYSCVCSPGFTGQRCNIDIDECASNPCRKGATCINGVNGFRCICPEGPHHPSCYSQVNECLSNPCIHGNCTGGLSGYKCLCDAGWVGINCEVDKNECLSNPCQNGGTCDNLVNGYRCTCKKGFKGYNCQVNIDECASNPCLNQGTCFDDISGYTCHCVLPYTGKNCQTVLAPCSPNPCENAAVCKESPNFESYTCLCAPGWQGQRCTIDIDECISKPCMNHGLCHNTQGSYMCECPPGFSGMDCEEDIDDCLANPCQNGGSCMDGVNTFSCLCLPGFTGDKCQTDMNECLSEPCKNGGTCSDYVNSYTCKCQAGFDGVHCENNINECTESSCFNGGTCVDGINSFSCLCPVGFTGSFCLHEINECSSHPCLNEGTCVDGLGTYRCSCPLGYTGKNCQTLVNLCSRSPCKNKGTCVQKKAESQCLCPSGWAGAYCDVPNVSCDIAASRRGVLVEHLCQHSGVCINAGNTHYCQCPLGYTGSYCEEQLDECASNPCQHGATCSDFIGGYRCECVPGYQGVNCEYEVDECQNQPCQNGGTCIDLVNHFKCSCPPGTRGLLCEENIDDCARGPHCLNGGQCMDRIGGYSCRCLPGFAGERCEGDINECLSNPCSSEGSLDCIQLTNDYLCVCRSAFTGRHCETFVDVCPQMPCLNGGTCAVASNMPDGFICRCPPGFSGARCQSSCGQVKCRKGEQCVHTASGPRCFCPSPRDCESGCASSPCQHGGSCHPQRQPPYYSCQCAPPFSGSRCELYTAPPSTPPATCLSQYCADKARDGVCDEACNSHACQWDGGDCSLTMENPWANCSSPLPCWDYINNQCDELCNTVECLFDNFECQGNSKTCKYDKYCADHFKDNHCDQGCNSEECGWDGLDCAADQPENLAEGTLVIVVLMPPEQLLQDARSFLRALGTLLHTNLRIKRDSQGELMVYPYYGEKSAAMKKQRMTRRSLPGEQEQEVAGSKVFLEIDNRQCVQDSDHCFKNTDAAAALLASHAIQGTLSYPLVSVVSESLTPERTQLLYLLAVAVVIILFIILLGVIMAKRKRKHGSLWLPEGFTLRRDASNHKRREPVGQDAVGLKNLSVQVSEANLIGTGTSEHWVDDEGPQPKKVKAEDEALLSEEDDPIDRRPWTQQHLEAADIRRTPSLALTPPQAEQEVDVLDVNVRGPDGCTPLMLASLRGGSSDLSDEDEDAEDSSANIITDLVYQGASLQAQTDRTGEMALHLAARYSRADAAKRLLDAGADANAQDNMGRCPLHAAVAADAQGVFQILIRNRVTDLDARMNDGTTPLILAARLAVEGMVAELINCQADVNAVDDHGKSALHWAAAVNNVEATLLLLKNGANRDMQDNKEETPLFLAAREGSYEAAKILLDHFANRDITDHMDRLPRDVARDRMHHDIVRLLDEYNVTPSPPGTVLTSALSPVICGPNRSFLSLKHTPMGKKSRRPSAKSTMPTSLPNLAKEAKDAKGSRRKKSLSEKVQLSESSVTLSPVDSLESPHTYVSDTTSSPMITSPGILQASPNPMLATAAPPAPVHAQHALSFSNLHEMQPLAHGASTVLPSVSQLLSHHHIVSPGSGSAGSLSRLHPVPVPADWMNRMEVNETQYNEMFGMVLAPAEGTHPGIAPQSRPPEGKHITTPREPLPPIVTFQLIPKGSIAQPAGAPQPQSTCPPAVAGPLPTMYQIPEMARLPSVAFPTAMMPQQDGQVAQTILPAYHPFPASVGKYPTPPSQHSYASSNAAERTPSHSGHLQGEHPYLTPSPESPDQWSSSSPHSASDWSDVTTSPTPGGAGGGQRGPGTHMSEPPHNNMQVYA

SMILES | composite z-score [1] | composite z-score [2] | composite z-score [3] | composite z-score [4] | composite z-score [5] | composite z-score [6] | composite z-score [7] | z-score [8] | composite z-score [9] | composite z-score [10]
O=C(NN=C1C[C@@H](O)[C@@H](O)[C@@H]2[C@@H]3C(=O)N(c4cccc(Oc5ccccc5)c4)C(=O)[C@@H]3CC[C@H]12)OCc1ccccc1 | -0.0678 | 0.249 | -0.101 | 0.0108 | 0.176 | 0.301 | -0.533 | 0.723 (inactive) | 0.182 | -0.249
COCCOC(=O)N1C(=O)[C@@]2(c3ccccc31)[C@H](C(N)=O)[C@H]1C(=O)O[C@H](c3ccccc3)[C@H](c3ccccc3)N1[C@@H]2c1ccccc1OCCO | 0.0407 | 1.67 | 0.147 | 0.937 | 0.899 | 1.42 | 1.11 | -0.732 (inactive) | 0.521 | 0.234
CCc1cc2c(nc1CC)CCN(CCC(C)=NOC[C@@H](O)[C@H]1O[C@@H]3OC(C)(C)O[C@@H]3[C@H]1O)C2 | -0.436 | 0.273 | -0.148 | 0.0851 | 0.191 | 0.146 | 0.335 | 1.35 (inactive) | 0.0391 | -0.0088
O=C1[C@H]2[C@H]3[C@H](O)[C@H](O)CC(=NOCc4ccccc4)[C@H]3CC[C@H]2C(=O)N1c1ccc(F)cc1F | -0.426 | -0.0076 | -0.0561 | 0.0471 | -0.0497 | 0.757 | 0.106 | 0.131 (inactive) | -0.314 | -0.214
COCCOC(=O)N1C(=O)[C@@]2(c3cc(C#CCNC(N)=O)ccc31)[C@H](c1ccccc1OCCO)N1[C@H](c3ccccc3)[C@H](c3ccccc3)OC(=O)[C@H]1[C@@H]2C(=O)N1CCN(c2ncccn2)CC1 | 0.202 | 1 | 0.0019 | 1.15 | 1.27 | 1.27 | 0.955 | -1.69 (inactive) | 0.141 | -0.0618
CO[C@H]1O[C@H](CO)[C@@H](OC(=O)Nc2ccc3c(c2)OCO3)[C@H](OC(=O)Nc2ccccc2-c2ccccc2)[C@@H]1OC(=O)Nc1ccccc1-c1ccccc1 | 0.0442 | -0.029 | -0.0238 | 1.13 | 1.57 | 0.985 | 1.17 | 1.36 (inactive) | 0.626 | 0.151
CC(=O)OC[C@H]1O[C@@H](ON=C(C)CCN2CCc3nc(-c4ccccc4)c(-c4ccccc4)cc3C2)[C@H](OC(C)=O)[C@@H](OC(C)=O)[C@@H]1OC(C)=O | -0.209 | 0.217 | -0.213 | 0.958 | 1.11 | 0.817 | 0.992 | 0.66 (inactive) | 0.473 | 0.21
CC[C@@H](c1ccccc1)n1c(=O)n2n(c1=O)[C@H]1[C@H](O)[C@@H]3O[C@@H]3C(=NOCC=C(C)CCC=C(C)C)[C@H]1CC2 | -0.415 | 0.138 | -0.102 | 0.471 | 0.8 | 0.8 | 0.89 | -0.0545 (inactive) | 0.572 | -0.169
CCCC[C@@H]1C[C@H]1[C@@H](NS(=O)(=O)c1cccc2cccnc12)c1ccc(-c2ccccc2)cc1 | 0.682 | -0.165 | 0.0011 | 0.0132 | 0.523 | 0.071 | 0.918 | 0.448 (inactive) | 0.436 | -0.0123
CC(C)CON=C1[C@H]2CCn3c(=O)n(-c4ccccc4)c(=O)n3[C@H]2[C@H](O)[C@@H]2O[C@H]12 | -0.358 | -0.0519 | -0.102 | 0.325 | 0.532 | -0.0371 | 0.323 | -0.217 (inactive) | 0.204 | -0.069
CCc1cccc(NC(=O)O[C@H]2[C@H](OC(=O)Nc3ccc4c(c3)OCO4)[C@@H](OC(=O)Nc3ccc4c(c3)OCO4)[C@@H](OC)O[C@@H]2CO)c1 | -0.263 | 1.45 | 0.225 | 1 | 1.49 | -0.396 | 1.25 | 8.02 (active) | 0.507 | -0.15
COc1cccc([C@@H]2Oc3ccc(Br)cc3C(=O)[C@H]2O)c1 | -0.614 | 0.291 | -0.0291 | 0.783 | 0.458 | 0.297 | 0.972 | 3.62 (inactive) | 0.0846 | 0.235
C=CCOC(=O)[C@H]1[C@@H]2C(=O)O[C@@H](c3ccccc3)[C@@H](c3ccccc3)N2[C@@H](c2ccc(OCCOC(=O)[C@H]3C[C@H]4C(=O)N5CCC[C@H]5C(=O)N4[C@H]3c3cccc(OCCO)c3)cc2)[C@]12C(=O)Nc1ccc(I)cc12 | 1.82 | 1.9 | 0.522 | 0.92 | 1.47 | 2.91 | 1.47 | 1.07 (inactive) | 2.63 | 0.794
C=CC[C@@H]1C=C[C@H](ON=C[C@@H](OC)[C@H](C)C=CCC(=O)OC)[C@@H](CO)O1 | -0.147 | 0.827 | -0.0493 | 0.223 | -0.203 | 0.161 | 0.528 | 0.813 (inactive) | 0.0886 | -0.0346
CC(CCC(=O)OC[C@H]1O[C@H](C#Cc2ccccc2)C=C[C@@H]1Oc1ccc(C)cc1)=NOC[C@@H](O)[C@H]1O[C@@H]2OC(C)(C)O[C@@H]2[C@H]1O | -0.378 | -0.587 | -0.229 | -0.44 | -0.836 | -0.116 | -0.0458 | 0.0054 (inactive) | -0.865 | -0.172
C#CCCCON=C1C[C@@H](O)[C@@H](O)[C@@H]2[C@@H]3C(=O)N(c4cccc(Oc5ccccc5)c4)C(=O)[C@@H]3CC[C@@H]12 | -0.456 | -0.666 | -0.0296 | 0.967 | 0.88 | 1.44 | 0.598 | 0.407 (inactive) | 0.319 | -0.334
C=CC[C@@H]1C=C[C@H](ON=Cc2ccc(C(=O)N3[C@H](c4ccc(C)cc4)[C@@H](C)CC[C@H]3C(=O)OC)cc2)[C@@H](CO)O1 | -0.482 | 0.835 | -0.0687 | 0.304 | 0.842 | 0.0373 | 0.586 | 0.274 (inactive) | 0.108 | -0.0994
